Drawing on ChEMBL document CHEMBL3988442, “University of Dundee, Small-Polar-MMV Screening Library” (2021), this text covers Percent Effect for 50 compounds.

Test [1] addresses T1, Aspartate--tRNA(Asp/Asn) ligase (Mycobacterium tuberculosis (strain ATCC 25618 / H37Rv)) (UniProt P9WFW3).
T1 sequence (whole entry): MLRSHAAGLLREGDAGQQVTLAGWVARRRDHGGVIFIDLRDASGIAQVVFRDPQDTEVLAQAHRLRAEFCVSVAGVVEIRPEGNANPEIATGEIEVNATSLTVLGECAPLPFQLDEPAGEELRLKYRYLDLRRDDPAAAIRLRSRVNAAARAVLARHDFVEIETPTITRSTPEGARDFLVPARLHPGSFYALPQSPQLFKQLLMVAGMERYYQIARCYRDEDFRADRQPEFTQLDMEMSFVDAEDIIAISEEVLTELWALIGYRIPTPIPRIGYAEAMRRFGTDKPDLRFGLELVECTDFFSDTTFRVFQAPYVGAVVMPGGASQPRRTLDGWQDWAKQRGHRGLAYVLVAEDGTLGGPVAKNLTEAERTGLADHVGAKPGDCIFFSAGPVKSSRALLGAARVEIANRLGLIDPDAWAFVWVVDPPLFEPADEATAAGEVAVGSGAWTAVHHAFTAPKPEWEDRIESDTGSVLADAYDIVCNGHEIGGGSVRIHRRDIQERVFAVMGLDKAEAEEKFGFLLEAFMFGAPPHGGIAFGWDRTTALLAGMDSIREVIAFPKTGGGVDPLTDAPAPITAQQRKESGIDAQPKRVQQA
As to the kind of experiment: Assay for Asp RNA synthetase-1 from Mycobacterium tuberculosis. The test is classed as functional. Also noted: scale not given: direction of the effect not stated beside the values. Particulars: 30 µM.

For test [2], the target named is Shiga toxin 2 (Escherichia coli O157:H7) (UniProt P09385+P09386). Briefly: E. coli 0.157:H7 Shiga Toxin SOP - stx2 screening assay. The test is classed as functional. More on the design: scale not given: direction of the effect not stated beside the values. Particulars: 30 µM.

With `CNS(=O)(=O)c1ccc(CNC(=O)NCC2CCCO2)cc1` (stereo not given), the values for the Percent Effect in test [1] and in test [2] were 0.75% and 25.4%, respectively.
For `CC(=O)N1CCC2(CC1)C(=O)N(CC1CC1)c1ccccc12` the same measures were -1.18% and -4.33%.
For `CC(=O)N1CCC(C(=O)c2cc(C)cnc2N)CC1` the same measures were 0.75% and -6.78%.
In the same order, the values of `COC(=O)c1ccc(N2CCN(CCC#N)C(C)C2)cc1` (stereo not given) are 2.13% and 37.7%.
`CNC(=O)N1C[C@H]2CC[C@@]3(N=C(c4ccccc4)NC3=O)[C@H]2C1`: the values for the Percent Effect in test [1] and in test [2] were 4.9% and -20.9%, respectively.
In the same order, the values of `Cc1nccn1CC1CCCN1CCCc1nc(-c2cccs2)no1` (stereo not given) are 5.89% and 16.4%.
For `CC(C)c1nc2c(n1C)CCN(Cc1nc(-c3cccs3)no1)C2` the same measures were -1.02% and -0.957%.
In the same order, the values of `O=C(CCc1ccccc1)NCC1CCN(Cc2ccsc2)CC1` are -3.19% and -9.05%.
As for `COc1nc2c(cc1C(=O)N1C[C@H](N)C[C@H]1C(=O)NC(C)C)CCC2`, the Percent Effect is -4.9% in test [1] and 12.5% in test [2].
In the same order, the values of `NC(=O)COc1cccc(C(=O)N2CCCC(n3ccnc3)C2)c1` (stereo not given) are 0.962% and -19.9%.
For the compound `O=C(c1cnc(C2CC2)s1)N1CCCC(n2cccn2)C1` (stereo not given), the Percent Effect in test [1] was -2.52%; in test [2] it was 24.9%.
In the same order, the values of `O=C(N1CCC(Nc2cccnn2)CC1)C1(c2ccc(F)cc2)CC1` are 4.44% and -20.3%.
In the same order, the values of `CCn1ccnc1CN1CCN(CCOc2ccccc2OC)CC1` are -3.95% and -17.6%.
`COc1ccc(CC(=O)N(C)Cc2nnc3ccccn23)cc1`: the figures for the Percent Effect in test [1] and in test [2] were 2.36% and 2.4%, respectively.
For `CCC(=O)N1CCC2(CC1)c1nc[nH]c1CCN2S(C)(=O)=O` the same measures were -2.17% and 14.6%.
In the same order, the values of `Cc1nc(CNC(=O)Cn2nc(-c3ccc(F)cc3)oc2=O)cs1` are -0.967% and 17.9%.
In the same order, the values of `Cc1cccc(CN2C[C@@H]3COC[C@]3(CNC(=O)N3CCCC3)C2)n1` are 2.42% and 11.4%.
As to `Cn1cc(CCC(=O)N2CCN(Cc3ccncc3)CC2)cn1`, the Percent Effect in test [1] was -1.76%; in test [2] it was 1.29%.
In the same order, the values of `Cc1cccc(C2(CNC(=O)CCNS(C)(=O)=O)CCCC2)c1` are -6.94% and -8.2%.
On to `CC(C)(C)c1nnc(CN2CCOC(Cn3cccn3)C2)o1` (stereo not given), for which the Percent Effect in test [1] is -6.74%; in test [2], -2.05%.
With `OCC1CCCN1c1cc(NCCNc2ccccn2)ncn1` (stereo not given), the results for the Percent Effect in test [1] and in test [2] were 8.62% and -85.7%, respectively.
For `CCc1c(C)nc2n(c1=O)CC(C(=O)Nc1nccs1)CS2` (stereo not given) the same measures were -3.8% and -29.4%.
In the same order, the values of `CCN(CC)c1ccc(C(=O)NCc2cccnc2-n2cncn2)cn1` are 6% and -12.3%.
In the same order, the values of `Cc1cnc(CN(C)C2CCN(Cc3ccccc3C#N)C2)o1` (stereo not given) are -4.54% and -34.4%.
Turning to `Cc1cc2nc(SCC(=O)N3CCCC3)n(-c3ccccc3)c(=O)c2[nH]1`, the results for the Percent Effect in test [1] and in test [2] were 15.3% and -24.4%, respectively.
For `O=C1CC(c2ccccc2)c2c(n3ccsc3nc2=O)N1` (stereo not given) the same measures were -1.74% and -13.6%.
For `CCOc1ccc(Cl)c(C(=O)N2CCN(c3cnccn3)CC2)n1` the same measures were -1.79% and -46.8%.
Take `O=C(Cc1ccccn1)N1CCC2(CC1)CC(Oc1ccccn1)CO2` (stereo not given): the Percent Effect in test [1] was -3.87%; in test [2], -3.37%.
In the same order, the values of `O=C(c1ccnnc1)N1C[C@@H]2CC[C@H](Oc3cccc(F)c3)[C@@H]2C1` are 3.77% and -5.52%.
Regarding `CCn1cc2c(n1)CN(Cc1nccs1)CC2COCC1CC1` (stereo not given), the Percent Effect in test [1] was 5.78%; in test [2], -5.95%.
For `COc1cccc(CN(C)S(=O)(=O)N2CCOCC2)c1` the same measures were -0.479% and 9.56%.
Turning to `CC(C)n1cc(CN2CCCN(C(=O)c3ccc[nH]3)CC2)cn1`, the figures for the Percent Effect in test [1] and in test [2] were -3.14% and -5.02%, respectively.
For `Clc1snnc1CN1CCCCC1Cn1cncn1` (stereo not given) the same measures were -1.89% and -12%.
`O=C(O)C1CCCCN1C(=O)c1cccc(C(F)(F)F)c1` (stereo not given): the Percent Effect is -1.94% in test [1] and 33.5% in test [2].
For `N#Cc1ccc(CNCC2CCN(CCO)CC2)cc1` the same measures were 5.92% and -29.9%.
In the same order, the values of `O=C(CCNC(=O)c1ccccc1N1CCOCC1)NC1CCCC1` are -1.94% and -19.9%.
In the same order, the values of `CCS(=O)(=O)N(C)c1ccc(C(=O)N2CCCC(C)C2)cc1` (stereo not given) are -3.31% and -3.21%.
As for `COc1cccc(-n2c(C)cc(C(=O)NS(C)(=O)=O)c2C)c1`, the Percent Effect in test [1] is -1.31%; in test [2], 4.7%.
In the same order, the values of `COc1ccc2c(c1)OC1(CCN(Cc3ccc(F)cc3)CC1)CC2=O` are -5.55% and 17.6%.
In the same order, the values of `CC(NC(=O)CSCC(=O)Nc1ccccc1)c1ccccc1` (stereo not given) are 3.01% and 16.8%.
For `CC(C)(C)c1n[nH]c(C2CN(C(=O)c3cc(Cl)c[nH]3)CCO2)n1` (stereo not given) the same measures were -4.97% and 0.626%.
Consider `CCn1ncnc1C(C)NC(=O)C1CCN(C(=O)COC)CC1` (stereo not given), for which the Percent Effect in test [1] was found to be 6.73%; in test [2] it was 11.1%.
In the same order, the values of `CCN1CCC2(C=C(C(=O)NC3CC3)c3ccccc32)CC1` are -0.796% and 1.55%.
For `O=C([C@@H]1C[C@H]2[C@H](CCN2Cc2nccs2)O1)N1CCOCC1` the same measures were 2.29% and -22.3%.
In the same order, the values of `Cc1ccc(C(=O)NC2CCN(Cc3noc(CC(C)C)n3)CC2)s1` are 7.55% and -63.2%.
For the compound `N#CC1(C(=O)N2CCN(c3nccs3)CC2)CCCCC1`, the Percent Effect was -2.57% in test [1] and 33.3% in test [2].
As to `COc1cccc2c1OCC(C(=O)N(C)CCCc1cnn(C)c1)C2` (stereo not given), the Percent Effect is 9.43% in test [1] and -7.98% in test [2].
Consider `COc1ccc(C(=O)N2CCC(Nc3cccnn3)CC2)c(OC)c1`, for which the figures for the Percent Effect in test [1] and in test [2] were -0.568% and 8.84%, respectively.
For `Cc1c(NC(=O)NCC(C)N2CCOCC2)cccc1OC(F)F` (stereo not given) the same measures were -1.79% and 3.31%.
In the case of `CS(=O)(=O)NC[C@]12COC[C@H]1CN(C(=O)C1CCCCC1)C2`, the values for the Percent Effect in test [1] and in test [2] were 7.93% and -3.53%, respectively.
